Test results taken from PubChem BioAssay (Tox21).
Values joined by “and” are separate entries in the source; they are usually repeats but may differ in a detail not shown here. Equal values may be shown once. Inconclusive results are not listed. Where a call stands in place of a potency, no number is given. Some compounds were tested as several samples or in several runs, with calls that do not always agree. Active and inactive are the calls of the source. Unless noted, the call rests on the fitted dose curve; in most records, active means well fitted curve in the direction sought with a large enough effect in the repeat runs; inconclusive means weak or mixed curves; inactive means no such curve, though single readings can be large; an effect the other way counts as inactive or inconclusive.

Columns and labels:
[1] = qHTS assay to identify small molecule antagonists of the thyroid receptor (TR) signaling pathway - cell viability counter screen (AID 743064); further: nearly all actives have a fitted effect of over 50% in size
Method in brief: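 CellTiter-Fluor readout, 30 min at 37 °C/5% CO2, following 23.5 h incubation of GH3.TRE-Luc cells with test compound and 1 nM T3 (final).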

[2] = qHTS assay to identify small molecule antagonists of the thyroid receptor (TR) signaling pathway (AID 743065); further: series mostly up to about 70 µM; nearly all actives have a fitted effect of over 55% in size
Method in brief: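 GH3.TRE-Luc rat pituitary cells (two TREs driving luciferase) were dosed with compound, then stimulated with 1 nM T3 (final) for 23.5 h at 37 C. ONE-Glo luminescence was the read-out, with CellTiter-Fluor fluorescence as the cytotoxicity counter-screen.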

[3] = system: thyroid hormone receptor (rat, GH3 cells); assay: qHTS assay to identify small molecule agonists of the thyroid receptor (TR) signaling pathway (AID 743066; calls by dose curve)
[4] = target: Estrogen receptor (Homo sapiens) (UniProt P03372); assay: qHTS assay to identify small molecule antagonists of the estrogen receptor alpha (ER-alpha) signaling pathway (AID 743069; active means well fitted curve in the direction sought with a large enough effect in the signal ratio in the repeat runs, not every such curve was filed as active; the % refers to the signal ratio)
Chain of Estrogen receptor (Homo sapiens) (P03372 whole entry, looked up): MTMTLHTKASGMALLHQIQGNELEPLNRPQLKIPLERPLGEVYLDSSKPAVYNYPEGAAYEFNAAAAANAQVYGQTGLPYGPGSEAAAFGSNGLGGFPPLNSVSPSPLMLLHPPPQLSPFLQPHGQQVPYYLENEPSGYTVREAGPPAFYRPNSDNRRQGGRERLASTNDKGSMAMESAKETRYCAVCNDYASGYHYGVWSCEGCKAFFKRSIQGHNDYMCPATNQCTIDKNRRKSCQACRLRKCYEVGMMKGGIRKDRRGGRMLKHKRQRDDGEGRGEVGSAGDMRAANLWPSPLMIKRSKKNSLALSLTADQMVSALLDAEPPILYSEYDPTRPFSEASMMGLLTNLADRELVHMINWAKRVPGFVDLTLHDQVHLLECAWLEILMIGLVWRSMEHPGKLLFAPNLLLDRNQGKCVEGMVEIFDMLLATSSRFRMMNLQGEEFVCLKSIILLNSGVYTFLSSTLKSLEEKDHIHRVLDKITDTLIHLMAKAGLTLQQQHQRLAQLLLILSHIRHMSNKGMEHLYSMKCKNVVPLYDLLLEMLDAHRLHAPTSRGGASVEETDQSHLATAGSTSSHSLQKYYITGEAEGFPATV
Method in brief: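 Reporter cells (ER-alpha-bla, HEK293 background) are conditioned overnight in stripped-serum medium (2% charcoal-stripped FBS). Compound and 17beta-estradiol exposure runs 18 hr at 37C, 5% CO2.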

[5] = qHTS assay to identify small molecule antagonists of the estrogen receptor alpha (ER-alpha) signaling pathway - cell viability counter screen (AID 743074; calls by dose curve;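 further: HEK293 cells carrying ER-alpha-UAS-bla reporter stimulated with 17beta-estradiol; nearly all actives have a fitted effect of over 45% in size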)
[6] = target: Estrogen receptor (Homo sapiens) (UniProt P03372); assay: qHTS assay to identify small molecule agonists of the estrogen receptor alpha (ER-alpha) signaling pathway (AID 743075; calls by dose curve;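 further: HEK293 GripTite cells with ER-alpha and UAS-driven beta-lactamase reporter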)
[7] = target: Estrogen receptor (Homo sapiens) (UniProt P03372); assay: qHTS assay to identify small molecule agonists of the estrogen receptor alpha (ER-alpha) signaling pathway using the BG1 cell line (AID 743079); further: nearly all actives have a fitted effect of over 20% in size; further: potency means the concentration at half of the fitted maximal effect
[8] = qHTS assay to identify small molecule antagonists of the estrogen receptor alpha (ER-alpha) signaling pathway using the BG1 cell line (AID 743080; calls by dose curve; further: series mostly up to about 70 µM; nearly all actives have a fitted effect of over 25% in size)
Method in brief: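 Antagonist mode: compounds in DMSO were pinned onto BG1-Luc-4E2 cells alongside 17beta-estradiol agonist, incubated 21.5 h, and ERE-driven luciferase measured with ONE-Glo. Cytotoxicity was multiplexed using CellTiter-Fluor fluorescence.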

[9] = qHTS assay to identify small molecule antagonists of the estrogen receptor alpha (ER-alpha) signaling pathway using the BG1 cell line - cell viability counter screen (AID 743081);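 further: compound given together with 17beta-estradiol as the ER stimulus; series mostly up to about 70 µM; nearly all actives have a fitted effect of over 45% in size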
Aromatase (Homo sapiens) = Aromatase (Homo sapiens) (UniProt P11511); assay: qHTS assay to identify aromatase inhibitors (AID 743083); further: series mostly up to about 70 µM; nearly all actives have a fitted effect of over 55% in size
Chain of Aromatase (Homo sapiens) (P11511 whole entry, looked up): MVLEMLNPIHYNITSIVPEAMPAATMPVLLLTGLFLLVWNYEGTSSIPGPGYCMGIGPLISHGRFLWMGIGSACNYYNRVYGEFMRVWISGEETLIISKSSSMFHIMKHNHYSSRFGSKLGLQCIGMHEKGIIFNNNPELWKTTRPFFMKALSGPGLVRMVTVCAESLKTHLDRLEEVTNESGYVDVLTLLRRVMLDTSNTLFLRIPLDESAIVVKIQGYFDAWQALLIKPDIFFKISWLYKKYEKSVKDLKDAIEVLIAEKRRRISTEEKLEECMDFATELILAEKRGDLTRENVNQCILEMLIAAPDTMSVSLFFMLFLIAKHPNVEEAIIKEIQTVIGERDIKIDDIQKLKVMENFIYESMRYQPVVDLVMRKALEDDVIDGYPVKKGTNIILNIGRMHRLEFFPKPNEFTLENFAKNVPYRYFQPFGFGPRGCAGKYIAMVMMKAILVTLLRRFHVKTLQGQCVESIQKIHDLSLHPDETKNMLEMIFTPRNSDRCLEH

[10] = qHTS assay to identify aromatase inhibitors - cell viability counter screen (AID 743084);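 further: cells stimulated with testosterone during compound exposure; nearly all actives have a fitted effect of over 55% in size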
[11] = target: Aryl hydrocarbon receptor (Homo sapiens) (UniProt P35869); assay: qHTS assay to identify small molecule that activate the aryl hydrocarbon receptor (AhR) signaling pathway (AID 743085);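 further: HG2L7.5c1 human HepG2 liver cells with stably integrated DRE-driven firefly reporter; series mostly up to about 70 µM; nearly all actives have a fitted effect of over 15% in size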
Chain of Aryl hydrocarbon receptor (Homo sapiens) (P35869 whole entry, looked up): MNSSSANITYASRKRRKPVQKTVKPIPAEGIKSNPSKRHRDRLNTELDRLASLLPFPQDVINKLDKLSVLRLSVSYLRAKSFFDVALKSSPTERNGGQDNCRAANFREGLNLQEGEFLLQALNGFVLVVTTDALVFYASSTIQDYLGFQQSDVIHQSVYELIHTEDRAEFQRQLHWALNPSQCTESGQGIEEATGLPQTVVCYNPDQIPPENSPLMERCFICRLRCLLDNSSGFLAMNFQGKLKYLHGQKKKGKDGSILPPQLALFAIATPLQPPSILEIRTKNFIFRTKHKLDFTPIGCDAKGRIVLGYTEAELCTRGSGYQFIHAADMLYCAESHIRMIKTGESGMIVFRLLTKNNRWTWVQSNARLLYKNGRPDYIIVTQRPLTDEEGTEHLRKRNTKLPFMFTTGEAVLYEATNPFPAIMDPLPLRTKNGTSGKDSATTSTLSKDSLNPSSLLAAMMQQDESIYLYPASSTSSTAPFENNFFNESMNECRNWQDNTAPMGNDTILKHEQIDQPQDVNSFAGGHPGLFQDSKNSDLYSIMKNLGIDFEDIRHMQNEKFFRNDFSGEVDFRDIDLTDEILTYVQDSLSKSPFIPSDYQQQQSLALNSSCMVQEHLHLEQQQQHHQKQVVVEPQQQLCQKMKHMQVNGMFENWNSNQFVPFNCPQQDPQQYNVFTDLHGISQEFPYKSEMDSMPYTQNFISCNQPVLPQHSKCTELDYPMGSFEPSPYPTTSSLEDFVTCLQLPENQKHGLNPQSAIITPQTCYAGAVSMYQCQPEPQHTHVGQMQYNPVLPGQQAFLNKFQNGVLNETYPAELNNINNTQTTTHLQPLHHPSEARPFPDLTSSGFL
Method in brief: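 Stably transfected human liver carcinoma cells (HG2L7.5c1; 20 DRE-firefly luciferase) were incubated 5 h, dosed, and kept 24 h at 37C. Agonism was scored from increased luciferase luminescence.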

[12] = qHTS assay to identify small molecule that activate the aryl hydrocarbon receptor (AhR) signaling pathway - cell viability counter screen (AID 743086);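 further: HepG2 liver cells carrying the AhR DRE luciferase reporter; series mostly up to about 70 µM; nearly all actives have a fitted effect of over 45% in size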
Method in brief: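 HepG2-AhR-luc (HG2L7.5c1) cells, 4000/well, treated 24 h at 37 C with compound; viability measured as CellTiter-Fluor fluorescence after 30 min in the same wells as the luciferase read.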

[13] = target: Peroxisome proliferator-activated receptor gamma (Homo sapiens) (UniProt P37231); assay: qHTS assay to identify small molecule antagonists of the peroxisome proliferator-activated receptor gamma (PPARg) signaling pathway (AID 743191; calls by dose curve; further: series mostly up to about 63 µM; nearly all actives have a fitted effect of over 30% in size)
Chain of Peroxisome proliferator-activated receptor gamma (Homo sapiens) (P37231 whole entry, looked up): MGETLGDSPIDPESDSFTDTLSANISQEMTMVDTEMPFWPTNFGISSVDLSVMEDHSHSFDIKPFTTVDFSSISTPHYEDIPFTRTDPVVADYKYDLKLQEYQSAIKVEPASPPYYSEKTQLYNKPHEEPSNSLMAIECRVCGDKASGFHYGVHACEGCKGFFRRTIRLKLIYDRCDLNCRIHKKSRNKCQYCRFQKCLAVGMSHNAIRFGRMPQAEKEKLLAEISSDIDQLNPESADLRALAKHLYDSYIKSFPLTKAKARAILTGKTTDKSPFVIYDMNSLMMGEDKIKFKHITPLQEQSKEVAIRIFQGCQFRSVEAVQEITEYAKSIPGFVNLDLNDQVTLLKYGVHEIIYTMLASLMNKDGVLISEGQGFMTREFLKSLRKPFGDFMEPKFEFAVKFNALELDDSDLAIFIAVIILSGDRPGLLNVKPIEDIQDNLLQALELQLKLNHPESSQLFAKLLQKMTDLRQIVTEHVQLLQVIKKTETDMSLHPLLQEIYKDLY
Method in brief: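 GeneBLAzer PPARg UAS-bla HEK293H cells, 5 h post-plating, exposed to compounds 17 h at 37C. LiveBLAzer B/G FRET substrate added for 1 h at room temperature; beta-lactamase reporter read by fluorescence intensity.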

[14] = qHTS assay to identify small molecule antagonists of the peroxisome proliferator-activated receptor gamma (PPARg) signaling pathway - cell viability counter screen (AID 743194); further: nearly all actives have a fitted effect of over 55% in size
Method in brief: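 Cytotoxicity counter screen in PPARg-bla HEK293H cells, same wells as reporter assay. Compounds plus 50 nM rosiglitazone (final) for 17 h at 37 C, then viability read by CellTiter-Glo luminescence.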

[15] = qHTS assay for small molecule agonists of the antioxidant response element (ARE) signaling pathway (AID 743202; active means well fitted activation curve with a large enough effect in the signal ratio in the repeat runs, not every such curve was filed as active; the % refers to the signal ratio; further: potency means the concentration at half of the fitted maximal effect)
Method in brief: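 Agonist mode reporter screen: HepG2 cells with ARE-controlled beta-lactamase are incubated with test compounds for 16 h at 37 C, and beta-lactamase activity is measured as fluorescence of cleaved B/G FRET substrate.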

[16] = qHTS assay for small molecule agonists of the antioxidant response element (ARE) signaling pathway - cell viability counter screen (AID 743203; calls by dose curve; further: nearly all actives have a fitted effect of over 55% in size)
Method in brief: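 Seeded at 2,000 cells/well, ARE-bla HepG2 cells were incubated 5 hrs before compound addition. After 16 hrs of treatment at 37C with 5% CO2, CellTiter-Glo reagent was added and luminescence read 30 min later.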

[17] = target: Peroxisome proliferator-activated receptor gamma (Homo sapiens) (UniProt P37231); assay: qHTS assay to identify small molecule agonists of the peroxisome proliferator-activated receptor gamma (PPARg) signaling pathway (AID 743094; active means well fitted activation curve with a large enough effect in the signal ratio in the repeat runs, not every such curve was filed as active; the % refers to the signal ratio)
Method in brief: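 Quantitative HTS agonist mode: stable HEK293H line with UAS-beta-lactamase reporter under PPARg control, 17 h compound exposure at 37C, fluorescence after 1 h FRET substrate loading at room temperature.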

[18] = qHTS assay for small molecule activators of the heat shock response signaling pathway (AID 743210; active means well fitted activation curve with a large enough effect in the signal ratio in the repeat runs, with a control signal flat, not every such curve was filed as active; the % refers to the signal ratio;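 further: HeLa cells with beta-lactamase reporter driven by heat shock elements; series mostly up to about 63 µM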)
Method in brief: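 Quantitative high-throughput format using an engineered HeLa line in which heat shock response elements drive beta-lactamase; after 5 h with compound, cells received a B/G FRET substrate and fluorescence was read.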

[19] = qHTS assay for small molecule activators of the heat shock response signaling pathway - cell viability counter screen (AID 743209); further: nearly all actives have a fitted effect of over 50% in size
Method in brief: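 First, HSE-bla HeLa cells were seeded at 1500 cells/well and kept overnight at 37 C. Next, compounds were pinned in and incubated 5 h. After the FRET substrate step, CellTiter-Glo was added and luminescence read 30 min later.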

Compound	Potency [1]	Potency [2]	outcome [3]	Potency [4]	outcome [5]	Potency [6]	Potency [7]	outcome [8]	Potency [9]	Potency (Aromatase (Homo sapiens))	Potency [10]	Potency [11]	Potency [12]	outcome [13]	outcome [14]	Potency [15]	Potency [16]	outcome [17]	outcome [18]	outcome [19]
CC(C)OC(=O)COc1ccc(Cl)cc1Cl	inactive	inactive	inactive	inactive	inactive	inactive	inactive	inactive	inactive	inactive	inactive	inactive	inactive	inactive	inactive	inactive	inactive	–	–	–
CC(=O)OCCOC(C)=O	inactive	inactive	inactive	inactive	inactive	inactive	inactive	–	inactive	inactive	inactive	inactive	inactive	inactive	inactive	inactive	inactive	inactive	–	–
CC(C)c1cccc(C(C)C)c1	inactive	inactive	inactive	inactive	inactive	inactive	inactive	inactive	inactive	inactive	inactive	inactive	inactive	inactive	inactive	inactive	inactive	–	inactive	–
CC1(C)NC(=O)NC1=O	inactive	inactive	inactive	inactive	inactive	inactive	inactive	inactive	inactive	inactive	inactive	inactive	inactive	inactive	inactive	inactive	inactive	inactive	inactive	inactive
Cc1ccc([N+](=O)[O-])cc1S(=O)(=O)O	inactive	inactive	inactive	inactive	inactive	inactive	inactive	–	inactive	inactive	inactive	inactive	inactive	inactive	inactive	inactive	inactive	inactive	–	inactive
CC(=O)Oc1ccc(C)cc1	inactive	inactive	inactive	inactive	inactive	inactive	inactive	inactive	inactive	inactive	inactive	inactive	inactive	inactive	inactive	–	inactive	–	–	inactive
Cc1ccc(S(=O)(=O)N=C=O)cc1	inactive	inactive	inactive	inactive	inactive	inactive	inactive	inactive	inactive	inactive	inactive	inactive	inactive	inactive	inactive	inactive	inactive	–	inactive	inactive
CCCCCC(=O)O	inactive	inactive	inactive	inactive	inactive	inactive	inactive	inactive	inactive	inactive	inactive	inactive	inactive	–	inactive	inactive	inactive	inactive	inactive	inactive
CCOCC(=O)O	inactive	inactive	inactive	inactive	inactive	inactive	inactive	–	inactive	inactive	inactive	inactive	inactive	inactive	inactive	inactive	inactive	inactive	inactive	inactive
O=c1[nH]cnc2[nH]ncc12	inactive	inactive	inactive	inactive	inactive	inactive	inactive	inactive	inactive	inactive	inactive	inactive	inactive	inactive	inactive	inactive	inactive	inactive	–	–
Cc1ccc2ncccc2c1	inactive	inactive	inactive	inactive	inactive	inactive	inactive	–	inactive	inactive	inactive	inactive	inactive	inactive	inactive	–	inactive	inactive	inactive	inactive
C=CC(C)CCCC(C)(C)O (centres undefined)	inactive	inactive	inactive	inactive	inactive	inactive	inactive	inactive	inactive	inactive	inactive	inactive	inactive	inactive	inactive	inactive	inactive	inactive	–	inactive
CC(C)CC(C)O (centres undefined)	inactive	inactive	inactive	inactive	inactive	inactive	inactive	inactive	inactive	inactive	inactive	inactive	inactive	inactive	inactive	inactive and 30.6 µM (active)	inactive	–	inactive	–
CCc1ccccc1CC	inactive	inactive	inactive	inactive	inactive	inactive	inactive	inactive	inactive	inactive	inactive	inactive	inactive	inactive	inactive	–	inactive	–	inactive	–
Nc1nc(N)nc(-c2ccccc2)n1	inactive	inactive	inactive	inactive	inactive	inactive	inactive and 34.4 µM (active)	inactive	inactive	inactive	inactive	–	inactive	inactive	inactive	–	inactive	–	–	inactive
CC(CCO)CC(C)(C)C (centres undefined)	inactive	inactive	inactive	inactive	inactive	inactive	inactive	–	inactive	inactive	inactive	inactive	inactive	inactive	inactive	inactive	inactive	inactive	inactive	inactive
